Results filed as inconclusive are left out. A number with no mark means an inactive call. Calls of active or inactive are those of the source. Calls come from the whole dose curve; as a rule, active = well fitted inhibition curve with a large enough effect; inconclusive = small, poorly fitted or top-dose-only effect; inactive = flat fitted curve, though single readings scatter.
Note: nearly all actives have a fitted effect of over 70% in size.
Potency is the fitted concentration of half-maximal effect.

One assay has as its system Zika virus NS2B-NS3 protease (linked construct). The experiment in a line: Confirmatory screen NINDS AMC qHTS for Zika virus inhibitors (AID 1347152). The following applies: Purified linked NS2B-NS3, AMC substrate fluorescence. In outline:
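Enzyme (1 nM, linked construct) was preincubated with compound for 15 minutes at room temperature in 10 mM Tris-HCl pH 8.0 with 0.01% Tween 20. Bz-Nle-Lys-Arg-Arg-AMC was then added to 10 microM, and AMC fluorescence was recorded immediately and after 15 minutes.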
In general terms: qHTS replaces the single test concentration by a dilution series.
With `CCc1oc2ccccc2c1C(=O)c1cc(Br)c(O)c(Br)c1`, the Potency was 9.61 µM (active).
For `CC1(COc2ccc(CC3SC(=O)NC3=O)cc2)CCCCC1` (stereo not given), the Potency is 19.2 µM (active).
In the case of `CCC(CC)(CC(=O)Nc1cccc(/C=C/c2nc(C3CCC3)cs2)c1)C(=O)O`, the Potency was 24.1 µM (active).

Another assay relates to Zika virus NS2B-NS3 protease (unlinked complex). The experiment in a line: Confirmatory screen GU AMC qHTS for Zika virus inhibitors (AID 1347153).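 Note: enzyme at 25 nM with substrate at 10 µM below its Km of 18.3 µM.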 The following applies: Recombinant NS2B-NS3 protease, AMC substrate fluorescence. An excerpt:
Assay Submitters (PI): Avindra Nath, Ph.D., National Institute of Neurological Disorders and Stroke (NINDS), Bethesda, MD Radhakrishnan Padmanabhan, Ph.D., Georgetown University (GU), Washington D.C. Zika Virus causes congenital defects, including microcephaly and is associated with Guillain-Barre syndrome, eningoencephalitis and myelitis in infected adult. […] Using a target-based approach, we hope to establish a screening paradigm to uncover novel, cell-active NS2B-NS3 protease (Zika Virus) specific inhibitors from NCATS' collection of small molecules using qHTS. […] Active compounds in the primary screen are re-acquired and re-screened to confirm NS2B-NS3 protease inhibition. Early Translation Branch (ETB) National Center for Advancing Translational Sciences (NCATS), Rockville, MD National Institute of Health (NIH), Bethesda, Maryland
Materials: Padmanabhan lab provided the NS2B hydrophilic domain and NS3 protease domain in a noncovalent complex used for the unlinked assay. Control compound aprotinin is obtained from Thermo Scientific (#78432; Waltham, Massachusetts). NS2B-NS3 AMC substrate (Bz-Nle-Lys-Arg-Arg-AMC; Nle-KRR-AMC) purchased from Bachem (#I-1995; Torrance, CA). Ac-VKTGKR-AMC purchased from Genscript or Bachem, Ac-FAAGKR-AMC purchased from Genscript, Ac-GLVKRR-AMC purchased from Genscript, Ac-LKKR-AMC purchased from Genscript. […] Plates were then read immediately on a ViewLux High-throughput CCD imager (PerkinElmer, Waltham, MA) equipped with standard UV fluorescence optics (340(30) nm excitation, 450(20) nm emission) then incubated (room temperature, protected from light) for 15 minutes (~20% conversion). The change in fluorescence intensity over the 15-minute reaction period was normalized against no-inhibitor and no-enzyme controls and the resulting percent inhibition data were fitted to a 4-parameter Hill equation. […]
On to `CCc1oc2ccccc2c1C(=O)c1cc(Br)c(O)c(Br)c1`, for which the Potency is 17.1 µM (active).
Regarding `CC1(COc2ccc(CC3SC(=O)NC3=O)cc2)CCCCC1` (stereo not given), the Potency was 21.5 µM (active).
Still for that read-out and setting: the same measure for `C=C1c2cccc(O)c2C(O)=C2C(=O)[C@]3(O)C(O)=C(C(N)=O)C(=O)[C@@H](N(C)C)[C@@H]3[C@@H](O)[C@H]12`: 19.2 µM (active).

Another assay relates to Zika virus NS2B-NS3 protease. The assay is described as follows: Primary screen GU AMC qHTS for Zika virus inhibitors (AID 1347154).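 For activity change, negative = inhibition: 0% = no-inhibitor control and -100% = no-enzyme control.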 The following applies: Zika NS2B-NS3 unlinked protease, AMC fluorogenic substrate; series mostly up to 54.1 µM; activity change, negative = inhibition: at the top concentration. In outline: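 Unlinked Zika NS2B hydrophilic domain/NS3 protease domain noncovalent complex (25 nM final) in 10 mM Tris-HCl pH 8.0, 0.01% Tween 20, with AMC peptide substrate. Fluorescence (ex 340, em 450 nm) change over 15 min, room temperature; percent inhibition fitted to 4-parameter Hill equation.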
With `CCc1oc2ccccc2c1C(=O)c1cc(Br)c(O)c(Br)c1`, the Potency was 10.6 µM (active).
On to `O=C(Nc1cccc(C2=NCCN2)c1)Nc1cccc(C2=NCCN2)c1`, for which the “activity change, negative = inhibition” value is -3.05% [at 25.8 µM].
Consider `CC1(COc2ccc(CC3SC(=O)NC3=O)cc2)CCCCC1` (stereo not given), for which the activity change, negative = inhibition was 6.2% [at 6.83 µM].
The same measure, in the same setting: under `CN(C)C(=O)Nc1ccc(Cl)c(Cl)c1` stands -1.31%; under `C=C[C@@]1(C)CC(=O)[C@]2(O)[C@@]3(C)[C@@H](O)CCC(C)(C)[C@@H]3[C@H](O)[C@H](OC(C)=O)[C@@]2(C)O1`, -3.91%; under `CCCCCCCCCCCCOCCOCCOCCOCCOCCOCCOCCOCCOCCO`, -4.14%.
For the compound `CC(=O)N[C@@H](CCC(=O)O)C(=O)O`, the “activity change, negative = inhibition” value was -0.444%.
On the same count and under the same terms, the same measure for `CCC(CC)(CC(=O)Nc1cccc(/C=C/c2nc(C3CCC3)cs2)c1)C(=O)O`: -20.8%; for `C[C@H]1O[C@@H](O[C@H]2CC[C@@]3(C)[C@H](CC[C@@H]4[C@@H]3C[C@@H](O)[C@]3(C)[C@@H](C5=CC(=O)OC5)CC[C@]43O)C2)C[C@H](O)[C@@H]1O[C@H]1C[C@H](O)[C@H](O[C@H]2C[C@H](O)[C@H](O[C@@H]3O[C@H](CO)[C@@H](O)[C@H](O)[C@H]3O)[C@@H](C)O2)[C@@H](C)O1`: -6.38%.

The values are drawn from PubChem BioAssay (NCATS).
